These results are taken from the supplement of paper PMC8007513.

Structures can show the parent of a compound that is named as a salt. ± gives the standard error. Out of some 1,300 compounds screened, about 130 (10%) showed an effect of 50% or more. Many of the other results were omitted from the sample, so strong results are more common in it than they were.

The assay concerns Trichoderma virens ATCC 9645. Briefly: growth yield (OD600) with compound + IPBC relative to untreated control; higher = less growth inhibition. As to conditions: compound concentration: 100 uM, IPBC concentration: 200 ng/ml. Put shortly: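 For each 96-well plate, 100 μl aliquots were prepared with Trichoderma virens ATCC 9645 spores suspended at 15,000 spores ml^−1 in potato dextrose broth. The spores had been harvested from potato dextrose agar plates after 7 days. Library compounds were present at 100 μM final, some wells also receiving a biocide at 200 ng ml^−1, and plates were grown at 30 °C with OD600 read on a BioTek EL800 at 40 h and 72 h. Reported growth, relative to the control lacking both agents, is the mean of duplicate screens.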

With `CCCCC(CC)CN1CN(CC(CC)CCCC)CC(C)(N)C1` (configuration not stated) [Hexetidine] + CCCCNC(=O)OCC#CI [3-iodo-2-propynyl butylcarbamate (IPBC)], the growth yield was 28.6 ± 8.6% (40 h) and 91.1 ± 1.8% (72 h).

As to `CCOC1O[C@H]([C@@H](COCc2ccccc2)OCc2ccccc2)[C@H](OCc2ccccc2)[C@H]1O` (some centres not stated) [Tribenoside] + CCCCNC(=O)OCC#CI [3-iodo-2-propynyl butylcarbamate (IPBC)], the growth yield was determined as 75.4 ± 2.1% (40 h) and 88.1 ± 1.1% (72 h).

In the case of `COc1cc([C@@H]2c3cc4c(cc3[C@H](O)[C@H]3COC(=O)[C@H]23)OCO4)cc(OC)c1OC` [Podophyllotoxin] + CCCCNC(=O)OCC#CI [3-iodo-2-propynyl butylcarbamate (IPBC)], the growth yield was 104 ± 6.3% (40 h) and 102 ± 4.5% (72 h).

In the case of `CC(=C(CCO)SSCC1CCCO1)N(C=O)Cc1cnc(C)nc1N` (stereo in doubt) [Fursultiamine Hydrochloride] + CCCCNC(=O)OCC#CI [3-iodo-2-propynyl butylcarbamate (IPBC)], the growth yield is, setting by setting: (40 h) 104 ± 4.3%; (72 h) 102 ± 3.2%.

For the compound `Oc1c(I)cc(Cl)c2cccnc12` [Clioquinol] + CCCCNC(=O)OCC#CI [3-iodo-2-propynyl butylcarbamate (IPBC)], the growth yield is, setting by setting: (40 h) 11.4%; (72 h) 5.66 ± 0.21%.

Regarding `Oc1c(Cl)cc(Cl)c2cccnc12` [Chloroxine] + CCCCNC(=O)OCC#CI [3-iodo-2-propynyl butylcarbamate (IPBC)], the growth yield stood at 1.27 ± 0.95% (40 h) and 1.89 ± 0.21% (72 h).

For `CC(C(=O)O)c1ccc2c(c1)Cc1cccnc1O2` (configuration not stated) [Pranoprofen] + CCCCNC(=O)OCC#CI [3-iodo-2-propynyl butylcarbamate (IPBC)], the growth yield came out at 92 ± 8.7% (40 h) and 90.6 ± 3.8% (72 h).

Take `Nc1ncn(C2OC(CO)C(O)C2O)c(=O)n1` (configuration not stated) [Azacytidine-5] + CCCCNC(=O)OCC#CI [3-iodo-2-propynyl butylcarbamate (IPBC)]: the growth yield by setting is: (40 h) 67.2 ± 3%; (72 h) 91.9 ± 1.1%.

For `Cc1cn([C@H]2C=C[C@@H](CO)O2)c(=O)[nH]c1=O` [Stavudine] + CCCCNC(=O)OCC#CI [3-iodo-2-propynyl butylcarbamate (IPBC)], the growth yield is, setting by setting: (40 h) 98.5 ± 15%; (72 h) 97.6 ± 9.5%.

As to `CNS(=O)(=O)Cc1ccc2[nH]cc(CCN(C)C)c2c1` [Sumatriptan succinate] + CCCCNC(=O)OCC#CI [3-iodo-2-propynyl butylcarbamate (IPBC)], the growth yield is 92 ± 11% (40 h) and 91.3 ± 7.7% (72 h).

With `CCCCS(=O)(=O)N[C@@H](Cc1ccc(OCCCCC2CCNCC2)cc1)C(=O)O` [Tirofiban hydrochloride] + CCCCNC(=O)OCC#CI [3-iodo-2-propynyl butylcarbamate (IPBC)], the growth yield came out at 85.5 ± 1.9% (40 h) and 91.3 ± 0.94% (72 h).
